Source: PubChem BioAssay AID2690 (NMMLSC, 2010)
The whole screen tested about 330,000 compounds, of which about 590 (0.18%) were called active. The sample holds actives, similar compounds and a random draw of the others, so the mix is not that of the screen.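 Rule for the calls: active = superoxide response under a set limit, about three screen SD below normal (cut at about 65% in these data); inactive = the rest.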

assay: yeast aging ROS inhibitors as calorie-restriction mimetics – HTS, primary screen (AID 2690);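 note: yeast aged for seven days with compound at 30 °C before DHE staining; 100% = average MFI of all compound-treated wells on the plate with controls excluded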; conditions: S. cerevisiae aged cells, superoxide DHE fluorescence; at 10 µM; stronger effect = lower value

Superoxide response (% of plate mean), inactive:
Cc1nn(CC(=O)Nc2ccc(F)cc2)c(=O)c2ccccc12 98.5%, O=C(Nc1ccccc1C(=O)N1CCCCCC1)c1ccccc1Cl 106%, O=C(CSc1nnnn1C1CCCC1)Nc1ccc2c(c1)OCCO2 98.8%, Cc1cc2c(C)nc(N/N=C/c3ccccc3)nc2o1 97.9%, Cc1cc(OCc2cc(C(=O)NCc3cc(C(C)C)no3)no2)cc(C)c1Cl 111%, Cc1cc(NC(=O)CN2C(=O)NC(CCc3ccccc3)C2=O)no1 (centres undefined) 82.4%, COc1ccc(NC(=O)c2cc([N+](=O)[O-])ccc2NC(=O)CNC2CCCCC2C)c(OC)c1 (centres undefined) 111%, CC[C@@H]1CCCCc2ccccc2[C@@H](C(=O)C[C@H](O)CC(C)=O)OC1=O 98.3%, C/C(=N\NS(=O)(=O)c1ccccc1)c1c(O)cc(C)oc1=O 102%, C=CCNC(=O)C12CC3CC(C1)CC(C(=O)NCC=C)(C3)C2 96%, CC(=O)NC1=NN(C(C)=O)C(C)(c2ccc(Cl)s2)S1 (centres undefined) 102%, COc1ccc(NS(=O)(=O)c2ccc(O)c(C(=O)OCC(=O)NC3CCCCC3)c2)cc1 93.5%, Cc1c(C(=O)OCC(=O)N(CCC#N)c2ccccc2)oc2c1ccc1ccccc12 86.3%, COc1ccc(/C(C)=N/Nc2cc(C(F)(F)F)ccc2Cl)c(OC)c1 87.7%, N=C1C(=O)OCC1c1ccccc1NC(=O)CN1CCCCC1 (centres undefined) 110%, COC1=CCC2([N+](=O)[O-])CN(CC(=O)O)CC1([N+](=O)[O-])C2 (centres undefined) 98.8%, CNC(=O)c1cc2c(ccc3ccccc32)oc1=N 90%, CCn1c2ccccc2c2cc(CC(N)=O)ccc21 105%, Cc1ccc(OCC(=O)Nc2ccc(N3CCN(C(=O)c4ccco4)CC3)cc2)c(C)c1 100%, COc1ccc(CNC(=O)C2CC(c3ccc(C(F)(F)F)cc3)=NO2)cc1 (centres undefined) 103%, O=C(O)c1ccccc1-c1ccccc1C(=O)NCCc1ccccc1 108%, CC(C(=O)N=Nc1c(O)n(C)c2ccc(Br)cc12)n1cnc2ccccc2c1=O (centres undefined) 89.3%, CCc1ccc(-c2nc(SCC(=O)NC3CCCC3)n[nH]2)cc1 109%, Cc1c(NC(=O)c2cc(-c3ccc(Br)cc3)on2)c(=O)n(-c2ccccc2)n1C 98.6%, COc1ccc(CN(C)C(=O)Cc2c[nH]c3ccccc23)c(OC)c1OC 99.6%, N#Cc1cccc(NC(=O)CN2CCCCCC2)c1 94.7%, Cc1csc2ncc(C(=O)N(Cc3ccccc3)c3ccccn3)c(=O)n12 92.8%, O=C(NC1CCC(O)CC1)c1ccc(S(=O)(=O)NCc2ccco2)cc1 (centres undefined) 102%, Cc1cccc2c1cnn2C(=O)CCC(=O)NC1CCCCC1 82.7%, O=C(NCCCNC(=O)NC1CCCCC1)NC1CCCCC1 106%, O=[N+]([O-])c1cc(S(=O)(=O)Nc2cccc(Cl)c2)ccc1N=Nc1c(O)[nH]c2ccccc12 91.3%, COc1cccc(N(Cc2nnc3n2CCCCC3)C(=O)Nc2ccccc2F)c1 107%, O=C1/C(=C/c2ccc(F)cc2)SC(=S)N1NS(=O)(=O)c1ccccc1 107%, CCc1cc(-c2n[nH]c(=S)n2CC(C)C)cs1 87.8%, CCOC(=O)CNc1nc(Cl)nc(Nc2ccccc2)n1 114%, O=C(Nc1ccccc1N1CCCC1)c1ccc(F)c(S(=O)(=O)N2CCOCC2)c1 85.3%, CCN(CC)c1nc(-c2ccccc2)cc(C(F)(F)F)c1C#N 87%, COc1cc(C(=S)N2CCOCC2)cc(OC)c1OC(=O)c1cc([N+](=O)[O-])c(C)c([N+](=O)[O-])c1 113%, COc1cccc(NC(=O)Cn2c3ccc(F)cc3c3nc4n(c(=O)c32)CCS4)c1 82.6%, Cc1ccsc1C(=O)OCC(=O)NCCc1ccccc1 92.1%, COC(=O)c1ccc(OCC(=O)NC(C)(C)C)cc1 102%, CCOc1ccc2nc(Cl)c(C3CC(c4ccccc4)=NN3C(=O)c3cccs3)cc2c1 (centres undefined) 75.7%, NC(=O)CSc1c[nH]c2ccccc12 97.2%, CCCC1NC(=S)NC(C)=C1C(C)=O (centres undefined) 92.8%, Cc1ccc(NC(=O)CN2CCC3(O)CCCCC3C2c2ccc3c(c2)OCO3)c(C)c1 (centres undefined) 95%, COc1ccc(OCCCC(=O)OC(C)C(=O)Nc2ccccc2[N+](=O)[O-])cc1 (centres undefined) 95.2%, COc1cc(C(=O)NCc2ccc(-n3cccc3)cc2)cc(OC)c1OC 99.9%, Cc1c2cn[nH]c(=O)c2c(C)n1Cc1ccc(F)cc1 86.5%, CC1(C)CC(=O)C=C(c2cccc3c2Oc2ccccc2S3)C1 109%, Nc1nnn(CC(=O)N/N=C/c2ccc(O)cc2)n1 92.6%

Superoxide response (% of plate mean), active:
COc1ccc(CCNC(=O)c2ccccc2-c2ccccc2C(=O)O)cc1OC 57.2%, CCCC(C)C(=O)OCC(=O)Nc1c(Br)cc(C)cc1Br (centres undefined) 65.3%, Cc1cc(C(F)F)n2nc(C(=O)Nc3ccc(S(=O)(=O)NC45CC6CC(CC(C6)C4)C5)cc3)nc2n1 62.8%, O=[N+]([O-])c1ccc2c(c1)Nc1nc3ccccc3nc1N2 61.2%, Cc1ccc(C23CC4CC(CC(C(=O)NCC(=O)O)(C4)C2)C3)cc1 62.1%, CC(C)(C)NC(=O)COc1ccc(CNc2ccc3[nH]c(=O)[nH]c3c2)cc1 60.8%, Cc1ccc(NC(=O)Cn2nc(C)c3ccccc3c2=O)c(C)c1 54.4%, CNC(=O)c1cccc2nc3ccccc3nc12 47%, O=C(Nc1cccc(Cl)c1Cl)c1ccccc1NC(=O)C1CC=CCC1C(=O)O (centres undefined) 64.3%
